Experimental data as given in ChEMBL document CHEMBL3988442, “University of Dundee, Small-Polar-MMV Screening Library” (2021).
Among all 53,000 compounds or so, about 900 (1.7%) showed an effect of 50% or more. This is one part of a sample in which strong results are shown more often than they occur.

System: Mycobacterium tuberculosis
Test: Cornell - Phenotypic assay to identify agents that inhibit growth of Mycobacterium tuberculosis
Assay type: functional
Design: scale not given: direction of the effect not stated beside the values
Conditions: 10 mM as filed; unlikely as a test dose

Row | Structure (SMILES) | Percent Effect
1 | FC(F)c1nnc2ccc(N3CCC4(CCOC4)C3)nn12 (stereo not given) | 23.66%
2 | Cc1ncsc1C(=O)N1CCc2nnc(C3CCCCN3C)n2CC1 (stereo not given) | 8.689%
3 | COC(=O)CNC(=O)CCCn1cnc2ccccc2c1=O | 3.303%
4 | Cn1nccc1NCc1cc2cc(F)ccc2o1 | -27.44%
5 | Cc1cccc(C(=O)N2C[C@@H](OCc3ccncc3)[C@@H]3OCCC[C@@H]32)n1.O=C(O)C(F)(F)F.O=C(O)C(F)(F)F | 29.52%
6 | Cc1cc2c(cc1Cl)C=CC1(CCN(CC(=O)N3CCOCC3)CC1)O2 | -15.66%
7 | C[C@@H]1CN(C2CCN(c3ccccc3F)CC2)C[C@]1(C)O | -0.763%
8 | Cc1cc(C(=O)CN2CCN(c3nccs3)CC2)c(C)n1C1CC1 | 7.889%
9 | CN1CCCN(CC(CC(=O)Nc2ccc(Cl)cc2)C(=O)O)CC1 (stereo not given) | 27.51%
10 | Cc1cnn(C2CCCN(C(=O)c3cc(C)sc3C)C2)c1 (stereo not given) | 1.503%
11 | CCN(CC)CCCNCc1cc2cc(C)ccc2[nH]c1=O | 4.422%
12 | CCS(=O)(=O)NCCCNc1cc(N2CCCC2CO)ncn1 (stereo not given) | 22.16%
13 | O=C(O)C(F)(F)F.O=C1[C@H]2CN(c3ncccn3)C[C@H]2CN1CCN1CCCC1 | 1.191%
14 | COc1ccc(CN2CC(=O)N(c3ccc(C)cc3)CC2C)cc1O (stereo not given) | 5.464%
15 | Cc1cnn(C2CCCN(C(=O)CCc3cnn(C)c3)C2)c1 (stereo not given) | -9.516%
16 | CSCC[C@H](NC(=O)CCn1ccc2c(Cl)cccc21)C(=O)O | 15.96%
17 | Cc1ccc(NC(=O)CNc2cccc3c2CCCC3)c(Br)c1 | 51.04%
18 | Cc1nonc1CNC(=O)C(C)Oc1cccc(F)c1 (stereo not given) | 53.11%
19 | C=Cc1cccc(CN(Cc2cnn(C)c2)C2CC2)c1 | 14.04%
20 | O=C(CN1CCC(c2ccccc2)CC1)NCc1cc2n(n1)CCNC2 | -6.243%
21 | Cc1cc(NCc2ccco2)nc2[nH]nc(N)c12 | 73.02%
22 | COCC(=O)NC[C@]1(O)CN(Cc2ccc3c(c2)OCCO3)C[C@H]1O | 24.95%
23 | Cc1nn(CC(C)C)c(N(C)C)c1CNCCS(C)(=O)=O | 83.1%
24 | O=C(c1cnc2ccc(F)cc2c1NCc1ccccn1)N1CCCC1 | 5.685%
25 | Cc1ccc(C)c(S(=O)(=O)CCN2CCCC2Cn2cncn2)c1 (stereo not given) | 23.02%

Row | Structure (SMILES) | Percent Effect
26 | CCc1ccc(S(=O)(=O)Nc2cc(OC)c(OC)cc2C(=O)O)s1 | 16.65%
27 | Cc1nc2c(NC(CC(C)(C)C)c3cccnc3)ncnc2o1 (stereo not given) | -7.649%
28 | c1ccc(Cc2nc(CNCCn3cccn3)cs2)cc1 | 73.18%
29 | Cc1nc2sccn2c1CN(CCCN(C)C)Cc1ccccn1.O=C(O)CC(O)(CC(=O)O)C(=O)O | 51.28%
30 | COc1ccc(CN2CCC3(CC2)CCN(CC2CC2)C3=O)cc1.O=C(O)C(F)(F)F | 6.492%
31 | CCCc1nnc(N2CCN(c3ccccc3OCC)CC2)o1 | 24.59%
32 | Fc1ccccc1CC1CCN(Cc2ccccn2)CC1 | 29.36%
33 | Cc1nonc1CNC(=O)C(C)Oc1ccccc1F (stereo not given) | 47.11%
34 | Cc1ccc([C@]2(O)CC[C@H]3CN(Cc4ccccc4F)C[C@H]32)nc1.O=C(O)CC(O)(CC(=O)O)C(=O)O | 8.735%
35 | Oc1ccc(N2CCN(Cc3cc4c(cc3Br)OCCO4)CC2)cc1 | 104.9%
36 | CC(C)COC(=O)N1CCCN(C(C)c2nc(C(C)C)no2)CC1 (stereo not given) | 10.17%
37 | O=C(Nc1ccccc1OCc1ccccn1)NC1CCOCC1 | 30.18%
38 | O=C(Cc1ccccc1O)Nc1ccc(N2CCCC2)nc1 | -5.098%
39 | Cc1nc(CCNC2CCN(Cc3ccccc3)C2)sc1C (stereo not given) | 2.096%
40 | Cc1cs/c(=N/C(=O)c2csc(NCC(C)C)n2)[nH]1 | 104.8%
41 | CC(=O)N1CCC(C(=O)N2CCC2c2nc(-c3ccc(C)s3)no2)CC1 (stereo not given) | -6.67%
42 | CC(C)c1cc2c(s1)NC(c1ccccn1)NC2=O (stereo not given) | -1.811%
43 | Cc1noc(NC(=O)c2cccc(Br)c2)n1 | 106.3%
44 | CNc1cc(-c2ccccc2CN)c2cc[nH]c2n1 | 23.62%
45 | COc1ccc(NC(=O)Cn2nc(C)c(C)cc2=O)cc1Cl | 14.09%
46 | COc1ccccc1C1(NCc2c(C)nc3c(C)cccn23)CCCC1.Cl | -17.64%
47 | O=C(c1cc(COc2ccc3c(c2)OCO3)[nH]n1)N1CCCCO1 | 15.85%
48 | Clc1ccc(Cc2nc(CNCCn3cccn3)cs2)cc1 | 60.1%
49 | O=C(Cc1ccncc1)N(CCO)CCSc1ccc(Cl)cc1 | 12.99%
50 | CCc1cccc(NC(=O)CNc2ccccc2OCCC(=O)OC)c1 | 45.3%

Row | Structure (SMILES) | Percent Effect
51 | c1ccc2c(c1)CCN(c1nc(-c3ccncc3)nc3c1CCNC3)C2 | 18.38%
52 | COC(=O)c1ccc(Cn2cnc(C#N)n2)cc1 | 33.09%
53 | CCCc1nc(N2CCSCC2)c2c(n1)c(C)nn2CC | 16.49%
54 | CCC1CCCN(S(=O)(=O)c2cnc3onc(C)c3c2)C1 (stereo not given) | 54.72%
55 | CCc1ccccc1NC(=O)NCc1nnc(SC)n1C | -6.778%
56 | Cc1cc(C(=O)N2CC[C@@H]3CN(C)S(=O)(=O)[C@@H]3CC2)no1 | 25.4%
57 | CN(C)[C@@H]1CN(Cc2cccnc2)C[C@H]1c1cn(C)c2ccccc12.Cl | 6.134%
58 | CCNC(=O)N1CCc2ccc(NC(=O)C(C)c3ccsc3)cc21 (stereo not given) | -7.199%
59 | Cc1c[nH]nc1C1CCCN1Cc1ccncc1 (stereo not given) | 14.55%
60 | O=C(c1cc(C2CC2)on1)N1C[C@H]2CC[C@](O)(c3ccc(F)cc3)[C@H]2C1 | 6.085%
61 | O=C1CC(c2ccccc2)C2(CCN(Cc3ccccn3)CC2)N1 (stereo not given) | 1.787%
62 | CCc1ccc(CN(Cc2ccccc2)CC(C)CO)nc1 (stereo not given) | 46.77%
63 | Cc1cccc(Nc2ccc(C3CCN(Cc4ncc[nH]4)CC3)nc2)n1 | 12.85%
64 | CN1CCN(C(=O)c2nnc3ccc(Cl)cc3n2)CC1 | 64.7%
65 | CN(C)c1ncc(CN2CCC(O)(c3ccccc3F)CC2)cn1.O=C(O)CC(O)(CC(=O)O)C(=O)O | 6.266%
66 | CC(C)(C)n1ncc2c(=O)[nH]c(NC3CC=CC3)nc21 | 82.93%
67 | Cc1ccc(-c2nnc(CN3CCN(c4ccccn4)CC3)o2)cc1 | -16.82%
68 | Cc1nc(C2CCCNC2)nc2c1CCCN2Cc1ccccn1.Cl.Cl (stereo not given) | 10.21%
69 | COCCN(C)C(C(=O)O)c1ccc2ccccc2c1 (stereo not given) | -16.36%
70 | N#Cc1nccnc1N1CCC(COCc2ccccc2)C1 (stereo not given) | 4.332%
71 | CCN1CCCC(CNC(=O)C2(c3cc(C)cc(C)c3)CCC2)C1 (stereo not given) | -9.012%
72 | O=c1[nH]c(CCN2CCCC(Cn3cncn3)C2)nc2ccccc12 (stereo not given) | 33.45%
73 | Cc1cc(NCCS(C)(=O)=O)nc2cc3c(cc12)CCC3 | 21.34%
74 | Cc1cnn(CC2CCCN2CCc2nc3ccccc3c(=O)[nH]2)c1 (stereo not given) | 106.5%
75 | O=C(N[C@H]1CN(c2nc(CO)cs2)C[C@@H]1C1CC1)C1CCCCC1 | 56.52%

Row | Structure (SMILES) | Percent Effect
76 | Fc1ccc(C2CCCN2Cc2nnnn2C2CC2)cc1 (stereo not given) | -22.59%
77 | C1CC(CN2C[C@H]3CC[C@@H]2CN(Cc2nnc(C4CC4)o2)C3)C1 | 14.78%
78 | NC(=O)C(NC(=O)COC1CCCCC1)c1ccccc1 (stereo not given) | 22.67%
79 | Cc1nc(N2CCCC2)nc2c1CCN(Cc1ccsc1)CC2.O=C(O)C(F)(F)F | 72.79%
80 | CC1CCCN(C(=O)c2cc(-c3ccco3)cs2)C1 (stereo not given) | 33.45%
81 | CN1CCCN(C(=O)c2cnsn2)c2cc(Cl)ccc21 | 23.17%
82 | COc1ccc(CN(C)C(=O)NCc2c(C)cc(C)nc2OC)cc1 | -10.68%
83 | O=C(CNc1ccc(OC2CCOC2)cc1)NCc1cccs1 (stereo not given) | 8.02%
84 | COc1ccc(CNCCn2c(C)nc3ccccc32)cc1O | -17.9%
85 | CCN(CC)S(=O)(=O)N1CC[C@H](c2ccccc2)[C@@H]2[C@H]1CCCCN2C | 1.905%
86 | N#Cc1ccc(S(=O)(=O)Nc2ccccc2C#N)cn1 | 63.63%
87 | CN(C)C(CNC(=O)c1cccc(C(N)=O)c1)c1ccccc1Cl (stereo not given) | -40.94%
88 | Cc1nnc(CN(Cc2cccc(Br)c2)C2CC2)o1 | 22.14%
89 | CC1CCCN(c2ncc(-c3ccccc3F)c(-c3nccn3C)n2)C1 (stereo not given) | 50%
90 | O=C(NC1CCN(CC2CCCC2)C1)N1CCC(OCC2CC2)CC1 (stereo not given) | 51.36%
91 | CC(C)c1cc(C(=O)N2CCN(Cc3ccsc3)CC2)n[nH]1 | 50.59%
92 | Cc1nc(CNCC2CN(C)CCO2)cs1 (stereo not given) | 0.5218%
93 | CN(C)CCN1C(=O)CCC12CCCN(C(=O)c1cccnc1)CC2.O=C(O)C(F)(F)F.O=C(O)C(F)(F)F (stereo not given) | 28.27%
94 | Cc1noc(NC(=O)c2ccc(OC(F)(F)F)cc2)n1 | 104.6%
95 | CNc1cc(N2CCCC2CNCc2ccc(C)o2)ncn1 (stereo not given) | -46.19%
96 | O=C(CCN1CCCC1)N1CC[C@@H](c2ccc3ccccc3c2)[C@H](O)C1 | 59.79%
97 | O=S1(=O)CCC(S(=O)(=O)c2cccc(S(=O)(=O)N3CCCC3)c2)C1 (stereo not given) | 4.254%
98 | Cc1noc(C)c1CN(Cc1cccs1)C1CCS(=O)(=O)C1 (stereo not given) | -24.86%
99 | CCNS(=O)(=O)c1ccc2c(c1)c(=O)n(CC)c(=O)n2CC | 5.155%
100 | Cc1cc(-c2ccccc2)nc(C2CCCN2S(C)(=O)=O)n1 (stereo not given) | -11.27%
